High-throughput results from PubChem BioAssay.
GPR151 ag = activators of human GPR151; Q8TDV0; PathHunter beta-arrestin GPR151 cells, luminescence; activation, % at 11.2 µM; hit rate 1% among 650,000; AID 1508602; in the data active = activation above about 4.9%;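 also: 0% = median of compound wells and 100% = cells with positive control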
FBW7 activator = human FBW7 E3 ligase activation, primary screen. AlphaScreen FBW7–phospho-cyclin E peptide binding, activator screen. normalized activity (activation), % at 26.1 µM. hit rate 0.13% among 650,000. AID 1259310; in the data active = normalized activity above about 1.9%;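 also: purified mutant Fbw7 with reduced substrate affinity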
MITF primary = blocks human microphthalmia-associated transcription factor | hit rate 0.91% among 650,000 | inhibition, % at 2.6 µM | O75030 | AlphaScreen MITF homodimerization, bead proximity signal; in the data active = inhibition above about 50%;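 also: 0% = vehicle wells with protein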
Target sequence (O75030 whole entry, looked up): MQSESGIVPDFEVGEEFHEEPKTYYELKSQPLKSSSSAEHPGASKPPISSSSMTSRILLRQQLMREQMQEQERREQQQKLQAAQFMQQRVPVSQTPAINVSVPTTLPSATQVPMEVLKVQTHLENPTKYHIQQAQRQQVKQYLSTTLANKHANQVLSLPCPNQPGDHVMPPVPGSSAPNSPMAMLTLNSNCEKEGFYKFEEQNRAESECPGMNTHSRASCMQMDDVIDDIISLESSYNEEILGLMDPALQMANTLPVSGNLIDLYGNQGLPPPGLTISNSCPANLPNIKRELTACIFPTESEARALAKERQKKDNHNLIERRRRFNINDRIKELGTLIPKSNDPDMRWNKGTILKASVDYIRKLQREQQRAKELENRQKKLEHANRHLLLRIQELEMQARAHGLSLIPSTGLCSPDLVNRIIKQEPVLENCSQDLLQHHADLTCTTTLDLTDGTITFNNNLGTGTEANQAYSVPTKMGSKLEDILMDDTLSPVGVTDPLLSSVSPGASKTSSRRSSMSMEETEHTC
TEAD-YAP block = TEAD-YAP interaction inhibition | HEK-TIYL cells, TEAD-Gal4/YAP UAS-luciferase luminescence | inhibition, % at 9.12 µM | hit rate 1.4% among 640,000; in the data active = inhibition above about 32%;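 also: 0% = median of test compound wells and 100% = reference inhibitor wells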
The depositor's hits bear a star. In the library only some 3.5% were active in any assay of this set; here they are far more common.

SMILES | GPR151 ag | FBW7 activator | MITF primary | TEAD-YAP block
O=C(N/N=C/c1ccc([N+](=O)[O-])o1)c1ccccc1 | 1 | 0 | 7 | -5
Cc1ccc(S(=O)(=O)N2CCCCC2C)c(C)c1C (stereo not given) | -2 | 0 | 6 | 11
COc1ccc(C2CC(=O)C3=C(C2)NC(C)=C(C(=O)OC2CCCCC2)C3c2cccc(C)c2)cc1OC (stereo not given) | 0 | 0 | 7 | 46*
COc1cccc2c1OC1(CCN(C(=O)NCc3cccc(F)c3)CC1)OC2 | 1 | 0 | -10 | -3
O=C(c1cccc(Cl)c1)N1CCN(C2CCN(Cc3ccccc3)CC2)CC1 | 0 | 1 | 33 | 1
O=C(Nc1ccc(-c2nc3ccccc3o2)cc1)c1cc([N+](=O)[O-])ccc1Cl | 0 | 0 | 11 | 9
COc1ccc(Cl)cc1NC(=O)Cn1nc2n(C)c3ccccc3n2c(=O)c1=O | 0 | 0 | -1 | 4
c1ccc(CCNc2ccc3ncc(-c4ccc(N5CCOCC5)cc4)n3n2)nc1 | -1 | 0 | 19 | 47*
Cc1cc(N2CCCC2)nc(Nc2ccc(NS(=O)(=O)c3ccc(F)cc3)cc2)n1 | 0 | 0 | 0 | 57*
O=C1CCCC2=C1C(c1ccc(Cl)c(Cl)c1)Nc1ccc(C(=O)c3ccccc3)cc1N2 (stereo not given) | 0 | 0 | 4 | 50*
COC(=O)Nc1ccc(S(=O)(=O)N2c3ccccc3CCC2C)cc1 (stereo not given) | 1 | 0 | -8 | 53*
CCOC(=O)C1=C(C)NC2=C(C(=O)CC(C)(C)C2)C1c1cc(I)c(O)c(OC)c1 (stereo not given) | -2 | 0 | 2 | 6
CC(NC(=O)CCl)c1ccc2c(c1)CCCC2 (stereo not given) | 2 | 0 | -5 | 18
CC(C)c1cc(C(=O)Nc2cccc(O)c2)no1 | -4 | 0 | 12 | 81*
O=C1/C(=C\c2cccc([N+](=O)[O-])c2)SC(=S)N1Cc1ccco1 | 0 | 0 | 12 | 7
CCNc1cc(N2CCN(CC)CC2)c2noc3c2c1C(=O)c1ccccc1-3 | 0 | -1 | 61* | 22
CC(=O)Nc1ccc(-n2c(/C=C/c3ccc(OCc4ccc(Cl)c(Cl)c4)cc3)nc3ccccc3c2=O)cc1 | 1 | 0 | -1 | -4
c1ccc(N2CCN(Cc3ccccn3)CC2)cc1 | 1 | 0 | 30 | -2
Cc1cc(-n2sc(Cl)c(C)c2=O)ccc1Cl | 0 | 0 | -3 | 43*
CN1CCN(c2ccc3c4c(cccc24)C(=O)N(c2ccccc2)C3=O)CC1 | 1 | 1 | 14 | 3
CCC(=O)Oc1ccc(-c2nc(-c3ccc(OC)cc3)no2)cc1 | -7 | 0 | 1 | 44*
COc1ccc(-c2nc(C(=O)NCCOc3ccccc3)cs2)cn1 | -1 | 0 | 17 | -12
O=C(O)c1n[nH]c2c1CCCCCC2 | 1 | 0 | -7 | -11
Cn1c(=O)c2c(nc(-n3ccnc3)n2Cc2ccc(Cl)cc2Cl)n(C)c1=O | 1 | 1.9* | 4 | -17
COC(=O)[C@@H](NC(=O)c1cc(COc2c(F)cccc2F)on1)c1ccccc1 | 1 | 0 | 13 | -1
SMILES | GPR151 ag | FBW7 activator | MITF primary | TEAD-YAP block
Cc1ccc2cc3c(nc2c1)OCC(=O)N(Cc1ccco1)C3 | -1 | 0 | 15 | -21
O=c1[nH]c(=S)n(Cc2ccco2)c(O)c1/C=C1\C=Nc2ccc(Br)cc21 | 0 | -1 | 84* | 11
CCOc1ccc(Nc2nc(Nc3ccc(NC(C)=O)cc3)nc(C)c2[N+](=O)[O-])cc1 | -1 | 0 | -3 | 44*
CC(=O)Nc1ccc(Nc2nc(Nc3nc4ccccc4n3C)nc3c2ncn3-c2ccsc2)cc1 | 0 | 0 | 7 | 43*
O=C1C(Cl)=C(Nc2cccc(O)c2)C(=O)N1c1cccc(Cl)c1Cl | -1 | 0 | 10 | 53*
COc1ccccc1CN1CCC(C(=O)N2CCCC2)CC1 | -1 | 0 | 45 | -8
Cc1ccc(S(=O)(=O)Nc2ccc3c(c2)N(C(=O)c2cccs2)CCC3)cc1 | 0 | 0 | 24 | 50*
O=C1c2ccccc2C(=O)N1Cc1cccnc1 | 1 | 0 | 11 | -3
COCCCn1c(=O)[nH]c2ncc(-c3cnc(OC)nc3)nc21 | -1 | 2.2* | 15 | -3
N=C1/C(=C/c2cccn2-c2cc([N+](=O)[O-])ccc2Cl)C(=O)N=C2SC=CN12 | -1 | 0 | 8 | 36*
Cc1ccc(-n2nc3c(c2NC(=O)c2ccc([N+](=O)[O-])cc2)CS(=O)(=O)C3)c(C)c1 | 0 | 1 | 11 | 4
CCCCCNC(=O)C(=O)NCC1CCCN1S(=O)(=O)c1ccc(C)cc1 (stereo not given) | 1 | 0 | -3 | 49*
CCCCCCCc1c2c(C)c(C(=O)OCC)nc-2cc2n1CC(C)=C2C | 2 | 0 | 11 | 42*
COc1ccccc1-n1c(SCC(=O)Nc2nccs2)nnc1-c1cccnc1 | 0 | 0 | 0 | 56*
CCOc1ccc(NC(=O)c2cccc(O)c2)cc1 | -6 | 0 | 7 | 80*
CN(C)c1ccc(/C=C2/SC(=Nc3ccccc3Cl)NC2=O)cc1 | -1 | 0 | 6 | 45*
O=C(c1cccc(Br)c1)c1cn[nH]c1-c1ccccc1O | 1 | 0 | 5 | 46*
CCC(=O)N1c2ccccc2NC2=C(C(=O)CC(c3ccc(OC)cc3)C2)C1c1cc(OC)c(OC)c(OC)c1 (stereo not given) | 0 | 0 | 5 | 5
Fc1cnc(N/N=C\c2ccc(-c3ccccc3)o2)nc1N1CCOCC1 | 0 | 0 | 7 | -20
Cc1ccccc1/C=C1\SC(=S)N(CCCC(=O)O)C1=O | -2 | 0 | -24 | 45*
COc1cc2sc(=NC(=O)c3cccs3)n(C)c2cc1OC | 1 | 1 | 1 | -78
Cc1ccc(-c2noc(-c3ccc(O)cc3)n2)cc1 | -9 | 1 | 3 | 74*
CN1CCN(c2cc(NCc3ccco3)c3c4c(onc24)-c2ccccc2C3=O)CC1 | 0 | -1 | 56* | -12
Cc1cc(C(=O)N=c2sc3cc4c(cc3n2C)OCCO4)n(C)n1 | -2 | 0 | 7 | -15
O=C(N/N=C/c1ccc([N+](=O)[O-])o1)c1ccc(F)cc1 | -1 | 0 | 1 | 37*
SMILES | GPR151 ag | FBW7 activator | MITF primary | TEAD-YAP block
CC1CC(C)(C)NC(=S)N1CC(=O)N1CCN(c2cccc(C(F)(F)F)c2)CC1 (stereo not given) | 0 | 0 | -4 | 8
COc1cccc(NC(=O)N2CCC3(CC2)NCCc2c3[nH]c3ccc(Cl)cc23)c1 | 0 | 0 | 15 | 48*
COc1ccc(O)c(/C=N/Nc2ccccn2)c1 | 0 | 0 | 73* | -55
Cc1nc2c(C(=O)N3CCCC3)c[nH]n2c(=O)c1Cc1ccc(Cl)cc1 | 0 | 1.9* | 15 | 8
COc1ccc(CC(=O)Nc2ccccc2NC(C)=O)cc1 | -1 | 1 | 5 | 5
O=C(CNC(=O)CNS(=O)(=O)c1ccccc1)NCc1ccco1 | -1 | 0 | -3 | -2
O=C(/C=C\c1cn(-c2ccccc2)nc1-c1ccc(F)cc1)N1CCOCC1 | 2 | 0 | -4 | 7
O=C(NC1CC1)c1ccc(-c2nc(NCCCN3CCCC3=O)c3ncn(-c4ccsc4)c3n2)cc1 | 1 | 0 | 17 | 42*
